Laboratory results published in PubChem BioAssay (Tox21).
Results filed as inconclusive are left out. Activity calls are given as the source filed them. Calls follow the shape of the dose curve; as a rule, active = well fitted curve in the direction sought with a large enough effect in the repeat runs; inconclusive = weak or mixed curves; inactive = no such curve, though single readings can be large; an effect the other way counts as inactive or inconclusive.

Experiments:
[1] = Caspase-3/7 induction in HepG2 cells by small molecules, qHTS assay (AID 1346978); also: nearly all actives have a fitted effect of over 15% in size
How it was run: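 Wild-type HepG2 cells, 2,000/well, settled 5 hr at 37 C and 5% CO2, then compound-treated for 17 hr; caspase-3/7 activity read by luminescent Caspase-Glo 3/7 after 30 min at room temperature.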

[2] = Caspase-3/7 induction in CHO-K1 cells by small molecules, qHTS cell viability counter screen (AID 1346979); also: nearly all actives have a fitted effect of over 35% in size; also: potency is read from the fitted curve at half-maximal effect
How it was run: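 Wild-type CHO-K1 cells (1,500/well) treated with compound after 5 h plating; after 16 h at 37C, viability read as CellTiter-Fluor fluorescence following 1 h reagent incubation, in the same wells as the caspase read.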

[3] = Caspase-3/7 induction in CHO-K1 cells by small molecules, qHTS assay (AID 1346980); also: nearly all actives have a fitted effect of over 15% in size
How it was run: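 Wild-type CHO-K1 cells exposed to compounds for 17hr at 37 C, 5% CO2. Caspase-3/7 activity then measured by Caspase-Glo 3/7 luminescence after 30min at room temperature.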

[4] = Caspase-3/7 induction in HepG2 cells by small molecules, qHTS cell viability counter screen (AID 1346981); also: nearly all actives have a fitted effect of over 30% in size; also: potency is read from the fitted curve at half-maximal effect; as to activity change, negative = cytotoxicity: series mostly up to about 92 µM
How it was run: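 Wild-type HepG2 cells (2,000/well) were allowed to settle for 5 hr at 37 C, 5% CO2, then dosed with compounds in DMSO by pin transfer. After 16 hr at 37 C, CellTiter-Fluor was added and fluorescence read 1 hr later.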

[5] = molecular target: Nuclear receptor subfamily 1 group I member 2 (Homo sapiens) (UniProt O75469); experiment: Human pregnane X receptor (PXR) small molecule agonists, qHTS assay (AID 1346982); also: nearly all actives have a fitted effect of over 35% in size; also: potency is read from the fitted curve at half-maximal effect
How it was run: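 PXR-Luc HepG2 cells (CYP3A4 promoter-driven luciferase) were seeded in medium with 5% charcoal-stripped FBS, left 5 hr at 37 C, then exposed to compounds in DMSO for 24 hr. Luminescence was read after ONE-Glo addition.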

[6] = molecular target: Nuclear receptor subfamily 1 group I member 2 (Rattus norvegicus) (UniProt Q9R1A7); experiment: Rat pregnane X receptor (rPXR) activation by small molecules, qHTS assay (AID 1346983); conditions: rPXR luciferase reporter cells, One-Glo luminescence, 24 h; max activation: active compounds read high; also: nearly all actives have a fitted effect of over 20% in size
How it was run: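 Cell-based rPXR activation assay: rPXR cells, 2,000 per well, rested 5hr at 37 C, then exposed to compounds in DMSO for 24 hr at 37 C. Luciferase activity read by One-Glo luminescence after 30 min at room temperature.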

[7] = molecular target: Nuclear receptor subfamily 1 group I member 2 (Homo sapiens) (UniProt O75469); experiment: CYP3A4 induction through human pregnane X receptor (PXR) by small molecules, qHTS assay (AID 1346984); also: nearly all actives have a fitted effect of over 40% in size; also: potency is read from the fitted curve at half-maximal effect
How it was run: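 DPX-2 cells (HepG2 co-transfected with PXR and CYP3A4 promoter-luciferase) treated with compounds 24 h at 37C; luciferin-IPA CYP3A4 substrate 3uM final added for 3 h, then One-Glo; luminescence read. qHTS format.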

[8] = molecular target: Nuclear receptor subfamily 1 group I member 2 (Homo sapiens) (UniProt O75469); experiment: Human pregnane X receptor (PXR) activation by small molecules, qHTS assay (AID 1346985); also: nearly all actives have a fitted effect of over 40% in size; also: potency is read from the fitted curve at half-maximal effect
How it was run: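 DPX-2 cells (HepG2 co-transfected with a PXR response element and a CYP3A4-promoter luciferase construct) were seeded at 2,000 per well, rested 5 hr at 37C, then exposed to DMSO-dissolved compounds for 24 hr. Activation was read as luciferase luminescence.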

[9] = molecular target: Cytochrome P450 2D6 (Homo sapiens) (UniProt P10635); experiment: Cytochrome P450 Family 2 Subfamily D Member 6 (CYP2D6) small molecule antagonists: luciferase reporter qHTS assay (AID 1671196); also: nearly all actives have a fitted effect of over 50% in size; also: potency is read from the fitted curve at half-maximal effect; as to activity change, negative = inhibition: series mostly up to about 120 µM
How it was run: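 CYP2D6 enzyme–substrate mix was held with compound for 10 min at room temperature, then NADPH regeneration solution was added and the reaction ran 1 h at room temperature. Luciferin product was detected by luminescence after 20 min with detection reagent.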

[10] = molecular target: Cytochrome P450 2C19 (Homo sapiens) (UniProt P33261); experiment: Cytochrome P450 Family 2 Subfamily C Member 19 (CYP2C19) small molecule antagonists: luciferase reporter qHTS assay (AID 1671197); also: nearly all actives have a fitted effect of over 65% in size; also: potency is read from the fitted curve at half-maximal effect; as to activity change, negative = inhibition: series mostly up to about 120 µM
How it was run: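 Luminescent readout of CYP2C19 activity: luciferin product detected 20 min after adding detection reagent. Before that, compound and enzyme-substrate mix preincubated 10 min at room temperature; NADPH-regenerating system started a 1 h, 37C reaction. Ketoconazole as positive control.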
% is scaled to controls: 0 for no effect and ±100 for the full control effect.

Chain of Nuclear receptor subfamily 1 group I member 2 (Homo sapiens) (O75469 whole entry, looked up): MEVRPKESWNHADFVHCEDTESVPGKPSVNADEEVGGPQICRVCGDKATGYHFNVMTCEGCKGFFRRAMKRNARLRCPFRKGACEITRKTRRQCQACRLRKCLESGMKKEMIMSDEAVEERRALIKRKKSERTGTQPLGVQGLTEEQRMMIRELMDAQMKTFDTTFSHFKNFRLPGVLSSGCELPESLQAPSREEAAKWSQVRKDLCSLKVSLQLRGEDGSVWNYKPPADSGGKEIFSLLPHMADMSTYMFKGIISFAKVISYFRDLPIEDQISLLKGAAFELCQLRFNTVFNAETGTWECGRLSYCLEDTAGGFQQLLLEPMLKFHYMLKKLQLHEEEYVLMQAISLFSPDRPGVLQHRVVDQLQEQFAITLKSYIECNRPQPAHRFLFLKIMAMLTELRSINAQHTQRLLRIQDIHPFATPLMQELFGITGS
Chain of Nuclear receptor subfamily 1 group I member 2 (Rattus norvegicus) (Q9R1A7 whole entry, looked up): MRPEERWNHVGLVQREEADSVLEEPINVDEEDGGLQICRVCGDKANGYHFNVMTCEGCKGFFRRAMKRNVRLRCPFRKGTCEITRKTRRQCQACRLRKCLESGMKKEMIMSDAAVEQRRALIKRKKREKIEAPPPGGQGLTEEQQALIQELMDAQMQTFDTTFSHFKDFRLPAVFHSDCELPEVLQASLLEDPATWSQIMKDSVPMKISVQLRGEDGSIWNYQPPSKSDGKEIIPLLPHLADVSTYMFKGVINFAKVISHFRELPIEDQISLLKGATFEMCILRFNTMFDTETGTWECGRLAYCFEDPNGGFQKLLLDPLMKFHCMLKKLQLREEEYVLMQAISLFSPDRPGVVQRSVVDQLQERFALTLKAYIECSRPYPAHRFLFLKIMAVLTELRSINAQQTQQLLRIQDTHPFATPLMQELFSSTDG
Chain of Cytochrome P450 2C19 (Homo sapiens) (P33261 whole entry, looked up): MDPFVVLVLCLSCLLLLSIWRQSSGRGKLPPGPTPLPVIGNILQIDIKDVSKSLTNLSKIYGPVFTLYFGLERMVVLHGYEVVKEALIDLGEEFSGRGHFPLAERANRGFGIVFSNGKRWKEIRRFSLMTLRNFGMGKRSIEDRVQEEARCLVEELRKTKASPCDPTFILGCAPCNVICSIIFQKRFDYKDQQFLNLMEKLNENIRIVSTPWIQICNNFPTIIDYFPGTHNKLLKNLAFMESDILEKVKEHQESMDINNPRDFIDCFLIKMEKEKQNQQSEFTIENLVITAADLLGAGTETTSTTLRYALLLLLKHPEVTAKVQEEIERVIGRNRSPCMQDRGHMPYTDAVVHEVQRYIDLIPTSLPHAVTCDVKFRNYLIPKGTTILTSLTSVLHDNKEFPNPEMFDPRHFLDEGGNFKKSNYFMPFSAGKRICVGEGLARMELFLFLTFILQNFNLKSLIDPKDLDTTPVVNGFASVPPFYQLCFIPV
Chain of Cytochrome P450 2D6 (Homo sapiens) (P10635 whole entry, looked up): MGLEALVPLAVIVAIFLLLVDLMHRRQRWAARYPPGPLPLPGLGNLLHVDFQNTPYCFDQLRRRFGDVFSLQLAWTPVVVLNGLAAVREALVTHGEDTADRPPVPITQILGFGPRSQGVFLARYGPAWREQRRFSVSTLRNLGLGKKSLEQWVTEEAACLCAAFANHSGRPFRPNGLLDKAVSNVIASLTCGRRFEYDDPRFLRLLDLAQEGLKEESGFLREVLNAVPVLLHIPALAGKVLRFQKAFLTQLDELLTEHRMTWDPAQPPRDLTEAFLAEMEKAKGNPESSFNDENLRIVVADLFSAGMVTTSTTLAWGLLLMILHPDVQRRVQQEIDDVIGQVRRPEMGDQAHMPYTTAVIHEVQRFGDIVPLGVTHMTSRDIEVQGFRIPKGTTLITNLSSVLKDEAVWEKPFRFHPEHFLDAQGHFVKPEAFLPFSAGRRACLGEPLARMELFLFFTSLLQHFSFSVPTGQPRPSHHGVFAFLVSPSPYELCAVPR

CCN(CC)CCOc1ccccc1C(=O)CCc1ccccc1
active: Potency [5] 26.6 µM | Potency [7] 14.1 µM | Potency [8] 15.8 µM | Potency [9] 0.692 µM
inactive: Potency [1] | Potency [2] | outcome [3] | Potency [4] | max activation [6] 4.09% | Potency [10]

O=C(Nc1ccc(C(=O)O)c(O)c1)c1ccccc1
active: Potency [9] 15.5 µM
inactive: Potency [1] | Potency [2] | outcome [3] | Potency [4] | Potency [5] | max activation [6] -2.23% | Potency [7] | Potency [8]

CS(=O)(=O)c1ccc([C@@H](C[C@H]2CCC(=O)C2)C(=O)Nc2cnccn2)cc1Cl
inactive: Potency [1] | Potency [2] | outcome [3] | Potency [4] | Potency [5]

COc1ccc(CCN(C)CCCN2CCc3cc(OC)c(OC)cc3CC2=O)cc1OC
inactive: Potency [1] | Potency [2] | outcome [3] | Potency [4] | Potency [5] | max activation [6] 3.44% | Potency [7] | Potency [8] | Potency [9] | Potency [10]

CC(C)C1CCC(C(=O)N[C@H](Cc2ccccc2)C(=O)O)CC1 (stereo partly specified)
inactive: Potency [1] | Potency [2] | outcome [3] | Potency [4] | Potency [5] | max activation [6] -2.46% | Potency [8] | Potency [9]

CC(C)(C(=O)c1cccnc1)c1cccnc1
inactive: Potency [1] | Potency [2] | outcome [3] | Potency [4] | Potency [5] | max activation [6] -1.51% | Potency [7] | Potency [8] | Potency [10]

c1ccc2sc(SSc3nc4ccccc4s3)nc2c1
active: Potency [10] 4.77 µM
inactive: caspase activation [1] 1.15% [at 19 µM] | activity change, negative = cytotoxicity [2] 8.61% [at 19 µM] | caspase-3/7 activation [3] -0.79% [at 19 µM] | activity change, negative = cytotoxicity [4] 0.175% [at 19 µM] | activation [5] 0% [at 19 µM] | max activation [6] -4.43% | Potency [7] | Potency [8]

COc1ccc(-c2cc(C(F)F)nn2-c2ccc(S(N)(=O)=O)cc2)cc1F
active: Potency [5] 15 µM | Potency [9] 8.71 µM
inactive: Potency [1] | Potency [2] | outcome [3] | Potency [4] | max activation [6] -1.2% | Potency [7] | Potency [8]

COc1ccc(C2C(=O)c3ccccc3C2=O)cc1
inactive: Potency [1] | Potency [2] | outcome [3] | Potency [4] | Potency [5] | max activation [6] 8.42% | Potency [7] | Potency [9]
active: Potency [10] 8.71 µM

CCCCCCCCCCCSCC(=O)O
active: Potency [9] 31.7 µM
inactive: Potency [1] | Potency [2] | outcome [3] | Potency [4] | Potency [5]

CNCc1ccc(NC(=O)c2c[nH]c3c2C(=O)CCC3)cc1
inactive: Potency [1] | Potency [2] | outcome [3] | Potency [4] | Potency [9]
active: Potency [5] 1.09 µM

C=CCOC(=O)COCCC(C)C
inactive: Potency [1] | Potency [2] | outcome [3] | Potency [4] | Potency [5]

COc1cc(NC(C)CCCN)c2ncccc2c1 (stereo unspecified)
inactive: Potency [1] | Potency [2] | outcome [3] | Potency [4] | Potency [5] | max activation [6] -6.86% | Potency [8]

Cc1c(C2(c3cc(Br)c(O)c(Br)c3C)OS(=O)(=O)c3ccccc32)cc(Br)c(O)c1Br
active: Potency [2] 16.7 µM | Potency [4] 18.8 µM | Potency [9] 24.4 µM | Potency [10] 15.4 µM
inactive: Potency [1] | outcome [3] | Potency [5]

CCO[Si](C)(CCCOCC1CO1)OCC (stereo unspecified)
inactive: Potency [1] | Potency [2] | outcome [3] | Potency [4] | Potency [5] | Potency [9] | Potency [10]

CCOC(=O)Oc1ccc(CCNC(=O)[C@H](CCSC)NC(C)=O)cc1OC(=O)OCC
inactive: Potency [1] | Potency [2] | outcome [3] | Potency [4] | Potency [5] | Potency [9] | Potency [10]

NC(=O)c1ccccc1[N+](=O)[O-]
inactive: Potency [1] | Potency [2] | outcome [3] | Potency [4] | Potency [5] | Potency [9] | Potency [10]

CC(=O)C(=O)CC(C)C
active: Potency [10] 35.4 µM
inactive: Potency [1] | Potency [2] | outcome [3] | Potency [4] | Potency [5] | Potency [9]

CCC(CO)(CO)CO
inactive: Potency [1] | Potency [2] | outcome [3] | Potency [4] | Potency [5] | Potency [9] | Potency [10]

CCOCCC(=O)OCC
inactive: Potency [1] | Potency [2] | outcome [3] | Potency [4] | Potency [5] | Potency [9] | Potency [10]

COC(OC)OC
inactive: Potency [1] | Potency [2] | outcome [3] | Potency [4] | Potency [5] | Potency [9] | Potency [10]

Cc1oc(=O)oc1COC(=O)[C@@H]1N2C(=O)[C@@H](NC(=O)[C@H](N)c3ccccc3)[C@H]2SC1(C)C
inactive: Potency [1] | Potency [2] | outcome [3] | Potency [4] | Potency [5] | Potency [9] | Potency [10]

CCCCCCCCCCCCCC(=O)OCC(O)CO (stereo unspecified)
inactive: Potency [1] | Potency [2] | outcome [3] | Potency [4] | Potency [5] | Potency [9]
active: Potency [10] 35.6 µM

COc1ccc(C)cc1
active: Potency [9] 17.8 µM | Potency [10] 79.6 µM
inactive: Potency [1] | Potency [2] | outcome [3] | Potency [4] | Potency [5]

Nc1ccc(N=Nc2ccc(N)cc2)cc1
inactive: Potency [1] | outcome [3] | Potency [5] | Potency [9]
active: Potency [2] 24.3 µM | Potency [4] 27.3 µM

CCC(Cl)CC(Cl)C(Cl)C(Cl)C(Cl)C(C)Cl (stereo unspecified)
inactive: caspase activation [1] -16.4% [at 19 µM] | activity change, negative = cytotoxicity [2] 10.4% [at 19 µM] | caspase-3/7 activation [3] -6.38% [at 19 µM] | activity change, negative = cytotoxicity [4] 1.11% [at 19 µM] | activity change, negative = inhibition [9] -20% [at 23.6 µM]
active: Potency [5] 1.19 µM | Potency [10] 1.73 µM

CC(=O)OCCC1CCCCC1
inactive: Potency [1] | Potency [2] | outcome [3] | Potency [4] | Potency [5] | Potency [9] | Potency [10]

CC(C)(C)C(O)/C=C/c1ccc2c(c1)OCO2 (stereo unspecified)
active: Potency [5] 29.8 µM | Potency [9] 27.5 µM | Potency [10] 3.89 µM
inactive: Potency [1] | Potency [2] | outcome [3] | Potency [4]
